In PubChem BioAssay AID651871 (Sanford-Burnham Center for Chemical Genomics, 2012):

Each compound was assayed on HL-1 (assay: protection of cardiomyocytes from stress damage, SAR follow-up, cell-based, panel, H9c2 and HL-1, ATP luminescence, set 2 (AID 651871;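 also: cells exposed to stressor for 2 h before ATP readout; reference of the scale not given here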)). Settings: H9c2/HL-1 cardiomyocytes, 2-deoxyglucose stress, with 2-deoxyglucose, run 6, at 79 µM (top of the series).

Row | Compound | activity (protection/inhibition) [%]
1 | CCOC(=O)c1cccc(NC(=O)CNC(=O)c2cc(-c3cc(OC)c(OC)c(OC)c3)nc3ccccc23)c1 | 74.8
2 | COc1ccc2c(c1OC)C(=O)N1c3ccccc3C(=O)N(Cc3cccc(Cl)c3Cl)C21 (stereo not drawn) | -11.4
3 | COc1ccc2nc(-c3cc(OC)c(OC)c(OC)c3)cc(C(=O)NCC(=O)Nc3ccc(C(C)=O)cc3)c2c1 | 61.1
